The first assay deals with BBS5. As to the kind of experiment: pooled miR-30 sensor sort-seq; sequence = guide strand. Conditions: shRNA.
The sequence TTTATCATATACATGTTCTTGT had a sensor-assay potency score (higher = more potent) of 0.705. Same read-out and setting: to AAATTTTGAATCTCTAATCTTT belongs -0.135; to TATCATATACATGTTCTTGTGG, -0.0827. Still for that read-out and setting: to TTGAATTTGTTCGACTGTCAGA belongs -0.412. Sequence TTTTATCATATACATGTTCTTG had a sensor-assay potency score (higher = more potent) of -0.69.

TAAATATAAATTCAAAACGAGT: the sensor-assay potency score (higher = more potent) was -1.56. Still for that read-out and setting: to TTAGAGTTAGCAGTCCTTGTTG belongs -0.252; to TTCGACTGTCAGAGCTTCGAGC, -0.723.

AACATATCCACCACTCTGCTGA had a sensor-assay potency score (higher = more potent) of -0.129.

TTTCCTTAACTGATTCTTGTAG showed a sensor-assay potency score (higher = more potent) of -0.239. For the sequence TTCTACATCATCTTGAATTTGT, the sensor-assay potency score (higher = more potent) was -0.245. On the same count and under the same terms, to TTAGTATATAGAGAGCTTCAGT belongs -0.624.

A further assay has as its target BCAR3. The assay is described as above. Conditions: shRNA.
TTGAATTTCTCATATCTCTCTG: the sensor-assay potency score (higher = more potent) came to 0.778. On the same count and under the same terms, to TAACCTTGTGATCTGTGGCATT belongs -0.946.

TTGGTGAACAGTTCTTTTGCAC: the sensor-assay potency score (higher = more potent) came to 0.174.

Turning to TTGCACGTTTCAACATTGCTGT, the sensor-assay potency score (higher = more potent) is -0.296.

As to TAGGAAGTCACCATCTCGCTGC, the sensor-assay potency score (higher = more potent) amounted to 0.641. Still for that read-out and setting: to TTGAGGAACGGCACCTTGCAGG belongs -0.594; to TCGCATTTGAAATTCAGTCTTG, -0.471. Same read-out and setting: next, TTTTCTAACCTTGTGATCTGTG: -0.0388; TGAATTTCTCATATCTCTCTGT: 0.413; TCTGATTGACTTGTGCACCTTT: 0.95.

Consider TTGAGGGACAAGGCTCTTCTGT, for which the sensor-assay potency score (higher = more potent) is -0.76. Same read-out and setting: to TTGACTTGTGCACCTTTGCTGC belongs -0.561.

In another assay the target is BCL11A. Described as above. Conditions: shRNA.
TTGCACTATATTATCCTGCCAA yielded a sensor-assay potency score (higher = more potent) of -0.344. Sequence TTAATTGTCCTATCTGAGCAGG showed a sensor-assay potency score (higher = more potent) of -0.599. Still for that read-out and setting: to TAAAAGACAACATAGAATGTAT belongs 0.0879; to TATCATTTGATTGTCCACTTGA, 0.591.

Sequence TGAAATTTGAACGTCTTGCCGC gave a sensor-assay potency score (higher = more potent) of 0.0443.

Sequence TTGACAACCAAGTAGATCTGGA showed a sensor-assay potency score (higher = more potent) of 0.0039. With TAGCATAGGAATCAACATGAGT, the sensor-assay potency score (higher = more potent) was -0.704. The same measure, in the same setting: next, TACTATATAATCTTAAACCTTT: -0.147. The same measure, in the same setting: to ATAACAAGTAGAAAGAACCATC belongs -0.773. Still for that read-out and setting: next, TTCACATTTGTAAACGTCCTTC: -0.693; TTATTTTATACTCAACCTCTGT: -0.873. Sequence TAAACAATCGTCATCCTCTGGC came in with a sensor-assay potency score (higher = more potent) of -0.0288.
Also: reference of the scale not given here.
